The target in experiment [1] is Cytochrome P450 3A7 (Homo sapiens) (UniProt P24462). In words: Cytochrome P450 family 3 subfamily A member 7 (CYP3A7) small molecule antagonists: luciferase biochemical qHTS assay (AID 1963596). The procedure, abridged: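 Compounds were screened in qHTS format for interference with CYP3A7 turnover of a proluciferin substrate. Reactions ran 1 h at room temperature after NADPH regeneration solution was added, then luciferin product was detected by luminescence.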

Experiment [2] can be described thus: Viability qHTS for spleen associated tyrosine kinase inhibitor (SYKi) naive MV4-11 cells (AID 1963823). Put shortly: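 CellTiter-Glo luminescence, 10 min room-temperature incubation, gave viability. Cells: naive MV4-11 (500/well), treated 72 hr at 37 C, 5% CO2.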

The values that follow come from PubChem BioAssay (NCATS).

Results filed as inconclusive are left out. A call without a number means that no potency is given here. A number with no mark means an inactive call. Active and inactive are the calls of the source. Calls come from the whole dose curve; as a rule, active = well fitted curve in the direction sought with a large enough effect; inconclusive = small, poorly fitted or top-dose-only effect, or another doubt; inactive = no such curve, though single readings can be large; an effect the other way counts as inactive or inconclusive. Where a SMILES comes first, the peptide text is derived from it. The star is where a group is joined. PhAc = O=C(Cc1ccccc1)*
Note: nearly all actives have a fitted effect of over 40% in size.
Potency is the fitted concentration of half-maximal effect.

Chain of Cytochrome P450 3A7 (Homo sapiens) (P24462 whole entry, looked up): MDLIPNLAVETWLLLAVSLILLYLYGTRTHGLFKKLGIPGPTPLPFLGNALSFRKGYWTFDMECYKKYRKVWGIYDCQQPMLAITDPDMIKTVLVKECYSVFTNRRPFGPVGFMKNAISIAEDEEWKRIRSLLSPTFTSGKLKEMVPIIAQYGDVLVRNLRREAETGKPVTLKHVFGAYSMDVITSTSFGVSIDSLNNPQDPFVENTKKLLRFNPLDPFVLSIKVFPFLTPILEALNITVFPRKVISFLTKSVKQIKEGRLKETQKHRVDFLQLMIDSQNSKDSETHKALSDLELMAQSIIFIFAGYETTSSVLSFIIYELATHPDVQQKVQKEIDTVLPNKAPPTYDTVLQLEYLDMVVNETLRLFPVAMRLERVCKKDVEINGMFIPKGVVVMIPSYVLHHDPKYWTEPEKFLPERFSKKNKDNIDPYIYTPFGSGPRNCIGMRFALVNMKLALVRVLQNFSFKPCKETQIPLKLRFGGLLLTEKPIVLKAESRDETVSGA

As for `COc1ccc(NC(=O)c2ccc(C(=N)N(C)C)cc2)c(C(=O)Nc2ccc(Cl)cn2)c1`, in experiment [1], the Potency result was “inactive”.

`C[C@H](O)CN(C)C`: the Potency result in experiment [1] is “inactive”.

Consider `COc1ccc(-c2n[nH]c3c2cnc2cc(OC)c(OC)cc23)cc1`, for which the Potency result in experiment [1] was “inactive”.

Turning to `CN1CCN(c2cc3c(cc2F)c(=O)c(C(=O)O)cn3-c2ccc(F)cc2)CC1`, the Potency entry in experiment [1] is “inactive”.

In the case of `COc1ccc(NC(=O)CSc2nc(-c3cccs3)cc(C(F)(F)F)n2)cc1OC`, the Potency entry in experiment [1] was “inactive”.

On to `O=[N+]([O-])c1ccc(Oc2ccc(N=C=S)cc2)cc1`, for which the Potency in experiment [1] is 2.39 µM (active).

Turning to `CCc1ccccc1OC[C@@H](O)CN[C@H]1CCCc2ccccc21`, the Potency result in experiment [1] was “inactive”.

Turning to `CCC(CC)Nc1nc(C)c(-c2ccc(OC(F)(F)F)cc2OC)nc1OC`, the Potency entry in experiment [1] is “inactive”.

As to `O=C(Cn1c(=O)n(-c2ccc(Cl)cc2)c(=O)c2oc3ccccc3c21)Nc1ccccc1`, the Potency entry in experiment [1] was “inactive”.

On to `Cc1ccc(Nc2nnc(-c3ccc([N+](=O)[O-])cc3)o2)cc1Cl`, for which the Potency result in experiment [1] was “inactive”.

With `CO/N=C(\C(=O)N[C@@H]1C(=O)N2C(C(=O)O)=C(COC(C)=O)CS[C@H]12)c1csc(N)n1`, the Potency result in experiment [1] is “inactive”.

In the case of `OC[C@@H](O)C(O)[C@@H](O)CO` (stereo partly specified), the Potency entry in experiment [1] was “inactive”.

Take `c1ccc(N2CCN(CCc3nn[nH]n3)CC2)cc1`: the Potency entry in experiment [1] was “inactive”.

As to `N#Cc1c[nH]c2c(C(=O)N3CCN(CCc4ccc(F)cc4)CC3)cccc12`, the Potency result in experiment [1] is “inactive”.

On to `Cc1ccc(S(=O)(=O)Nc2nc3n(n2)C(c2ccc(F)cc2)C=C(c2ccccc2)N3)cc1` (stereo unspecified), for which the Potency entry in experiment [1] is “inactive”.

For `CCOC(=O)CNC(=O)[C@@H]1CCCN1C(=O)Cc1ccccc1` (PhAc-Pro-Gly-OEt), the Potency entry in experiment [1] is “inactive”.

For the compound `Fc1ccc(-c2c3cccc(C(F)(F)F)c3nn2Cc2ccc(F)cc2Cl)cc1`, in experiment [1], the Potency entry is “inactive”.

Take `O=[N+]([O-])c1cn2c(n1)OC[C@@H](OCc1ccc(-c3ccc(OC(F)(F)F)cc3)nc1)C2`: the Potency result in experiment [1] was “inactive”.

For the compound `Cc1cc(Nc2ccc(NC(=O)c3ccc(Nc4ccnc5ccccc45)cc3)cc2)nc(N)n1`, in experiment [1], the Potency result was “inactive”.

`Cc1cc(N)c2cc(NC(=O)Nc3ccc4nc(C)cc(N)c4c3)ccc2n1`: the Potency entry in experiment [1] was “inactive”.

For `COc1ccc(NC(=O)c2ccc(-c3ccc(C(N)=O)cc3C)cc2)cc1N1CCN(C)CC1`, in experiment [1], the Potency result was “inactive”.

For `CC(=O)Nc1nc2c(Oc3cc(-c4ccc(C(F)(F)F)cc4)ncn3)cccc2s1`, in experiment [1], the Potency is 26.8 µM (active).

On to `CN[C@H](CC(C)C)C(=O)N[C@H]1C(=O)N[C@@H](CC(N)=O)C(=O)N[C@H]2C(=O)N[C@H]3C(=O)N[C@H](C(=O)N[C@H](C(=O)O)c4cc(O)cc(O)c4-c4cc3ccc4O)[C@H](O)c3ccc(c(Cl)c3)Oc3cc2cc(c3O[C@@H]2OC(CO)[C@@H](O)[C@H](O)[C@@H]2O[C@H]2C[C@](C)(N)[C@H](O)[C@H](C)O2)Oc2ccc(cc2Cl)[C@H]1O` (stereo partly specified), for which, in experiment [1], the Potency entry is “inactive”.

With `On1ncc(C2CCNCC2)c1-c1cccc(-c2ccccc2)c1`, the Potency result in experiment [1] was “inactive”.

`O=C(OCc1ccccc1)c1cccnc1`: in experiment [1], the Potency result was “inactive”.

In the case of `C[C@@H](Nc1cc(NS(=O)(=O)N2CCC2)nc(SCc2cccc(F)c2F)n1)[C@@H](O)CO`, the Potency entry in experiment [1] was “inactive”.

As to `CC1(C)Oc2ncnc(N)c2N=C1c1ccc(C23CCC(CC(=O)O)(CC2)CC3)cc1`, the Potency entry in experiment [1] was “inactive”.

Take `CC(C)Nc1nc(Nc2ccccc2)nc(-c2ccccc2)n1`: in experiment [1], the Potency result is “inactive”.

`COc1ccc(NC(=O)c2ccc(-c3ccc(C(=N)N)cc3C)cc2)cc1N1CCN(C)CC1`: in experiment [1], the Potency result is “inactive”.

As for `O=C(O)c1cccc(-c2ccc(-c3cn(C(=O)N4CCCCC4Cc4ccccc4)nn3)cc2)c1` (stereo unspecified), the Potency result in experiment [1] was “inactive”.

Take `COC(=O)c1cc(S(C)(=O)=O)ccc1OC`: the Potency result in experiment [1] is “inactive”.

For the compound `CCOc1ccc(-c2nn3ncccc3c2-c2ccc(S(C)(=O)=O)cc2)cc1`, the Potency entry in experiment [1] is “inactive”.

For `CC(NC(=O)CCc1nc2ccccc2c(=O)[nH]1)c1ccccc1` (stereo unspecified), the Potency result in experiment [1] was “inactive”.

For `O=C(CO)[C@@H](O)[C@H](O)[C@@H](O)C(=O)O`, in experiment [1], the Potency entry is “inactive”.

With `Cc1ccc(Nc2nc3nonc3nc2Nc2cccc(C(F)(F)F)c2)cc1Cl`, in experiment [1], the Potency result is “inactive”.

Consider `Cc1c(O)cc2c(c1C)O[C@](C)(CCC[C@H](C)CCC[C@H](C)CCCC(C)C)CC2`, for which the Potency result in experiment [1] is “inactive”.

For `O=C(CSc1nc(-c2ccc(F)cc2)nc2c1Cc1ccccc1O2)Nc1cccc(C(=O)O)c1`, the Potency entry in experiment [1] was “inactive”.

With `CCCC(=O)O`, the Potency result in experiment [1] is “inactive”.

For `CC1(O)CCC(C(C)(C)O)CC1` (stereo unspecified), the Potency result in experiment [1] is “inactive”.

For the compound `N[C@@H]1CCCCN(c2c(F)cc3c(=O)c(C(=O)O)cn(C4CC4)c3c2Cl)C1`, the Potency result in experiment [1] was “inactive”.

With `COc1ccc(C(=O)NC(c2ccc(Cl)cc2)c2cc(Cl)c3cccnc3c2O)cc1` (stereo unspecified), the Potency entry in experiment [1] is “inactive”.

On to `CC1(C)CC1C(=O)NC(=CCCCCSCC(N)C(=O)O)C(=O)O` (stereo unspecified), for which the Potency result in experiment [1] is “inactive”.

Take `O=c1[nH]c2cc(C(F)(F)F)c(N3CCOCC3)cc2n(CP(=O)(O)O)c1=O`: the Potency result in experiment [1] and in experiment [2] was “inactive” in each case.

For `CN1CCN(c2nc(-c3ccc(C(=O)NC4(C(=O)NCC#N)CCCCC4)cc3)cs2)CC1`, the Potency entry in experiment [1] and in experiment [2] was “inactive” each time.

As to `O=C(O)CCC(=O)O`, the Potency result in experiment [1] and in experiment [2] was “inactive” each time.

Regarding `C=Cc1ccccc1`, the Potency result in experiment [1] was “inactive”.

`O=C(O)c1cc(O)c2c(O)c3c(O[C@@H]4O[C@H](CO)[C@@H](O)[C@H](O)[C@H]4O)cccc3c(-c3c4cc(C(=O)O)cc(O)c4c(O)c4c(O[C@@H]5O[C@H](CO)[C@@H](O)[C@H](O)[C@H]5O)cccc34)c2c1`: in experiment [1], the Potency result was “inactive”.

For `O=C(c1ccc(F)cc1)C1CCN(CCn2c(=O)nc3n(c2=O)CCCC3)CC1`, the Potency entry in experiment [1] and in experiment [2] was “inactive” each time.

Consider `c1ccc(-c2csc(N3CCOCC3)n2)cc1`, for which the Potency result in experiment [1] and in experiment [2] was “inactive” each time.

Take `O=C(O)c1ccccc1NC(=O)N1CCC(c2ccccc2C(F)(F)F)CC1`: the Potency entry in experiment [1] was “inactive”.

For `CN(C)CC(=O)Nc1ccc2[nH]c(=O)c3ccccc3c2c1`, the Potency entry in experiment [1] is “inactive”. Moreover, in experiment [2], the Potency was 20.6 µM (active).

Take `c1ccc2ccccc2c1`: the Potency result in experiment [1] was “inactive”.

Take `Cc1ccc(S(=O)(=O)Nc2nc3n(n2)C(c2ccc(Cl)cc2)C=C(c2ccccc2)N3)cc1` (stereo unspecified): in experiment [1], the Potency result is “inactive”.

Take `FC(F)(F)Oc1ccc(-c2ccc3nnc(C(F)(F)F)n3c2)cc1`: the Potency entry in experiment [1] and in experiment [2] was “inactive” each time.
